# Tested on: not listed separately
# Experiment: RPMI8226 myeloma cell viability, profiling panel, resazurin fluorescence, basal, 24 h, PK04 Diversity Set (AID 1180);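 note: RPMI8826 multiple myeloma cell line at 5000 cells per well; test concentration not given here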
# Conditions: higher = more signal
row,SMILES,z-score
1,C=C(C)C1CN([C@H](CO)c2ccccc2)C(=O)/C1=C\c1ccccc1 (some centres undefined),0.064
2,C[N+](C)(C)CCCC[C@@H]1NC(=O)[C@H]2C[C@@H](C(=O)NCCCCCN)[C@@H](c3ccc(O)cc3)N2C1=O,1.24
3,CC(=O)NCCCC[C@@H]1NC(=O)[C@H]2C[C@@H](C(=O)NCCCCCN)[C@@H](c3ccc(O)cc3)N2C1=O,-0.121
4,O=C1c2ccccc2[C@](Cc2ccccc2I)(C(=O)NCCN2CCOCC2)[C@H](c2ccc(CO)cc2)N1Cc1ccccc1C(F)(F)F,-0.606
5,CCOC(=O)C[C@H]1[C@H](OC(=O)c2ccc(-c3ccccc3)cc2)[C@@H](NC(=O)c2ccc(-c3ccccc3)cc2)c2cc(OCCCO)ccc2N1C(=O)c1ccccc1,-0.967
6,COC(=O)C1=CC(CCCO)=CC(c2ccc(CN3CCCC3)cc2)N(C)C=C1C(=O)OC (centres undefined),0.154
7,CCCC1(C(=O)OC)C=C2C(=C(C(C)C)C(=O)C2C)CN1 (centres undefined),-1.44
8,C=CCOC(=O)[C@H]1[C@@H]2C(=O)O[C@@H](c3ccccc3)[C@@H](c3ccccc3)N2[C@@H](c2ccc(OCCOC(=O)[C@H]3C[C@H]4C(=O)NCC(=O)N4[C@H]3c3cccc(OCCO)c3)cc2)[C@]12C(=O)Nc1ccc(I)cc12,0.973
9,C=CCNC(=O)[C@H]1[C@@H]2C(=O)O[C@@H](c3ccccc3)[C@@H](c3ccccc3)N2[C@@H](c2ccc(O)cc2)[C@]12C(=O)N(C(=O)OCCOC)c1ccc(C#Cc3ccc(OC)cc3)cc12,-0.772
10,CS(=O)(=O)CCOC(=O)C1=CC(CCCO)=CC(C2CC2)N(Cc2sc3ccccc3c2Cl)C=C1C(=O)OCCS(C)(=O)=O (centres undefined),-0.541
11,CC(C)(C)OC(=O)CC[C@@]1(C(=O)N2CCOCC2)N=C(c2ccc(OCCCO)cc2)O[C@@H]1c1ccccc1CN=[N+]=[N-],-0.365
12,CN1C(=O)C2C=CC(C(O)c3ccc(I)cc3)N(N(c3ccccc3)c3ccccc3)C2C1=O (centres undefined),-1.1
13,CC(C)(C)OC(=O)N1[C@@H](C=C(Br)Br)COC1(C)C,-0.673
14,CCCN1C(=O)[C@@]2(c3ccc([N+](=O)[O-])cc3)CC(=O)N(C3CCCCC3)[C@@H]2c2ccc(CO)cc21,-0.606
15,C=CCNC(=O)[C@H]1[C@@H]2C(=O)O[C@@H](c3ccccc3)[C@@H](c3ccccc3)N2[C@@H](c2ccc(OCCO)cc2)[C@]12C(=O)N(C(=O)OCCOC)c1ccc(C#CCC(C(=O)OC)C(=O)OC)cc12,-1.31
16,CN1C(=O)C2C=CC(C(O)COCc3ccccc3)N(Nc3ccc([N+](=O)[O-])cc3[N+](=O)[O-])C2C1=O (centres undefined),-0.143
17,COC(=O)C1=CC(c2ccc(CO)cc2)=CC(C2CC2)N(Cc2cc3c(cc2Br)OCO3)C=C1C(=O)OC (centres undefined),-1.25
18,C=CC[C@H](O)c1ccc(O)c(F)c1,-0.0926
19,COc1ccc(C(O)C2C=CC3C(=O)N(c4ccccc4)C(=O)C3N2Nc2ccccc2F)c2ccccc12 (centres undefined),0.0565
20,C=C(COC)C(=O)CC[C@@H](OC(=O)c1ccccc1-c1ccccc1C(=O)O)c1ccccc1OCCO,-1.81
21,COC(=O)C(CC#Cc1ccc2c(c1)[C@]1(C(=O)N2)[C@H](C(=O)N2CCCCCCC2)[C@H]2C(=O)O[C@H](c3ccccc3)[C@H](c3ccccc3)N2[C@@H]1c1ccc(OCCO)cc1)C(=O)OC,0.0283
22,C[C@H]1C2[C@H](Cc3ccccc3)NC(=O)[C@]23C(=O)N[C@@H](Cc2ccccc2)C(=O)N2CCC[C@H]2C(=O)NC/C=C/CC/C=C/C3[C@@H]2O[C@]12C (some centres undefined),-0.39
23,CCCC[C@@H](O)C1=C(C)Cn2c(=O)n(-c3ccccc3)c(=O)n2[C@H]1CO,-0.0486
24,CC(C)c1ccc(NN2C(C(O)C3CCCCC3)C=CC3C(=O)N(c4ccccc4)C(=O)C32)cc1 (centres undefined),-0.675

# Target: E3 ubiquitin-protein ligase XIAP (Homo sapiens) (UniProt P98170)
# Sequence (P98170 whole entry, looked up): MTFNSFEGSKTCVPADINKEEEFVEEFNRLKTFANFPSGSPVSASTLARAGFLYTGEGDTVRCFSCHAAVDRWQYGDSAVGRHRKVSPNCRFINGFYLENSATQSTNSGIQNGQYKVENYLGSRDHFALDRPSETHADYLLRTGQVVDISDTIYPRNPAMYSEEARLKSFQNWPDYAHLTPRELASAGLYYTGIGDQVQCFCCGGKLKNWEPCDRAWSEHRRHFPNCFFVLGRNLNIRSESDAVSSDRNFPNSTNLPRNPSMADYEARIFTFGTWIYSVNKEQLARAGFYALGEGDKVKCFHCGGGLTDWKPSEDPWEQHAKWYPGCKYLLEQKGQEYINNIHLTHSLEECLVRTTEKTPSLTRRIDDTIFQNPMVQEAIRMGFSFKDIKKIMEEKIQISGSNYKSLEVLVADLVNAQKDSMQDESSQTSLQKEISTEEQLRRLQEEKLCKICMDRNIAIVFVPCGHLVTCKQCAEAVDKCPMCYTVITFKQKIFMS
# Experiment: XIAP binders, primary screen, biophysical, small-molecule microarray, fluorescence 635 nm (AID 1181);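 note: score merges 667 nm emission and signal to noise over triplicate slides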
# Conditions: small-molecule microarray binding, higher = more signal
row,SMILES,composite z-score
1,COCCOC(=O)N1C(=O)[C@@]2(c3cc(C#CCC(C(=O)OC)C(=O)OC)ccc31)[C@H](C(N)=O)[C@H]1C(=O)O[C@H](c3ccccc3)[C@H](c3ccccc3)N1[C@@H]2c1ccccc1OCCO,0.231
2,C=C(COC)/C(=C/C[C@@H](OC(C)=O)c1cccc(OCCO)c1)c1cnc2ccccc2c1,0.133
3,CC(C)[Si](C#Cc1ccccc1)(O[C@H](c1ccccc1)c1cn(Cc2ccccc2)nn1)C(C)C,-0.516
4,C[C@]1(C(=O)O)c2ccccc2C(=O)N(Cc2cc(C(F)(F)F)cc(C(F)(F)F)c2)[C@H]1c1ccc(CO)cc1,-0.173
5,[N-]=[N+]=NCc1ccccc1[C@H]1OC(c2ccc(OCCCO)cc2)=N[C@@]1(CCS(=O)(=O)c1ccccc1)C(=O)NCCN1CCOCC1,-0.115
6,C=CC[C@@]1(C(=O)NCCCOC)N=C(c2ccc(OCCCO)cc2)O[C@@H]1c1ccccc1CN=[N+]=[N-],0.289
7,CC(=O)NCCCC[C@@H]1NC(=O)[C@H]2C[C@@H](C(=O)O)[C@@H](c3cccc(OCCO)c3)N2C1=O,-0.138
8,C=CCNC(=O)[C@H]1[C@@H]2C(=O)O[C@@H](c3ccccc3)[C@@H](c3ccccc3)N2[C@@H](c2ccc(O)cc2)[C@]12C(=O)Nc1ccccc12,-0.144
9,Cc1ccc(S[C@]2(C(=O)NC(C)C)CC(=O)N(Cc3ccccc3)[C@@H]2c2ccc(CO)cc2I)cc1,0.301
10,COC(=O)c1ccc(OC)c(/C=C\CC(OC(=O)c2ccncc2)c2ccccc2)c1 (centres undefined),0.0774
11,COc1ccc([Si](C)(C)[C@H]2[C@H](CC(=O)N(CCO)Cc3ccccc3)O[C@@]3(C(=O)N(Cc4ccc(N5C(=O)c6cccc7cccc5c67)cc4)c4ccccc43)[C@@H]2C)cc1,0.177
12,C=C(C)C1CN([C@H](CO)c2ccccc2)C(=O)/C1=C\c1ccccc1 (some centres undefined),0.126
13,C[N+](C)(C)CCCC[C@@H]1NC(=O)[C@H]2C[C@@H](C(=O)NCCCCCN)[C@@H](c3ccc(O)cc3)N2C1=O,0.0017
14,CC(=O)NCCCC[C@@H]1NC(=O)[C@H]2C[C@@H](C(=O)NCCCCCN)[C@@H](c3ccc(O)cc3)N2C1=O,-0.224
15,O=C1c2ccccc2[C@](Cc2ccccc2I)(C(=O)NCCN2CCOCC2)[C@H](c2ccc(CO)cc2)N1Cc1ccccc1C(F)(F)F,-0.0095
16,CCOC(=O)C[C@H]1[C@H](OC(=O)c2ccc(-c3ccccc3)cc2)[C@@H](NC(=O)c2ccc(-c3ccccc3)cc2)c2cc(OCCCO)ccc2N1C(=O)c1ccccc1,0.0766
17,COC(=O)C1=CC(CCCO)=CC(c2ccc(CN3CCCC3)cc2)N(C)C=C1C(=O)OC (centres undefined),-0.153
18,CCCC1(C(=O)OC)C=C2C(=C(C(C)C)C(=O)C2C)CN1 (centres undefined),0.227

row,SMILES,composite z-score
1,C=CCOC(=O)[C@H]1[C@@H]2C(=O)O[C@@H](c3ccccc3)[C@@H](c3ccccc3)N2[C@@H](c2ccc(OCCOC(=O)[C@H]3C[C@H]4C(=O)NCC(=O)N4[C@H]3c3cccc(OCCO)c3)cc2)[C@]12C(=O)Nc1ccc(I)cc12,0.0431
2,C=CCNC(=O)[C@H]1[C@@H]2C(=O)O[C@@H](c3ccccc3)[C@@H](c3ccccc3)N2[C@@H](c2ccc(O)cc2)[C@]12C(=O)N(C(=O)OCCOC)c1ccc(C#Cc3ccc(OC)cc3)cc12,-0.0427
3,CS(=O)(=O)CCOC(=O)C1=CC(CCCO)=CC(C2CC2)N(Cc2sc3ccccc3c2Cl)C=C1C(=O)OCCS(C)(=O)=O (centres undefined),0.431
4,CC(C)(C)OC(=O)CC[C@@]1(C(=O)N2CCOCC2)N=C(c2ccc(OCCCO)cc2)O[C@@H]1c1ccccc1CN=[N+]=[N-],0.0345
5,CN1C(=O)C2C=CC(C(O)c3ccc(I)cc3)N(N(c3ccccc3)c3ccccc3)C2C1=O (centres undefined),0.95
6,CC(C)(C)OC(=O)N1[C@@H](C=C(Br)Br)COC1(C)C,0.0335
7,CCCN1C(=O)[C@@]2(c3ccc([N+](=O)[O-])cc3)CC(=O)N(C3CCCCC3)[C@@H]2c2ccc(CO)cc21,-0.0773
8,C=CCNC(=O)[C@H]1[C@@H]2C(=O)O[C@@H](c3ccccc3)[C@@H](c3ccccc3)N2[C@@H](c2ccc(OCCO)cc2)[C@]12C(=O)N(C(=O)OCCOC)c1ccc(C#CCC(C(=O)OC)C(=O)OC)cc12,0.0899
9,CN1C(=O)C2C=CC(C(O)COCc3ccccc3)N(Nc3ccc([N+](=O)[O-])cc3[N+](=O)[O-])C2C1=O (centres undefined),0.12
10,COC(=O)C1=CC(c2ccc(CO)cc2)=CC(C2CC2)N(Cc2cc3c(cc2Br)OCO3)C=C1C(=O)OC (centres undefined),0.172
11,C=CC[C@H](O)c1ccc(O)c(F)c1,-0.0088
12,COc1ccc(C(O)C2C=CC3C(=O)N(c4ccccc4)C(=O)C3N2Nc2ccccc2F)c2ccccc12 (centres undefined),0.253
13,C=C(COC)C(=O)CC[C@@H](OC(=O)c1ccccc1-c1ccccc1C(=O)O)c1ccccc1OCCO,0.261
14,COC(=O)C(CC#Cc1ccc2c(c1)[C@]1(C(=O)N2)[C@H](C(=O)N2CCCCCCC2)[C@H]2C(=O)O[C@H](c3ccccc3)[C@H](c3ccccc3)N2[C@@H]1c1ccc(OCCO)cc1)C(=O)OC,2.59
15,C[C@H]1C2[C@H](Cc3ccccc3)NC(=O)[C@]23C(=O)N[C@@H](Cc2ccccc2)C(=O)N2CCC[C@H]2C(=O)NC/C=C/CC/C=C/C3[C@@H]2O[C@]12C (some centres undefined),-0.0663
16,CCCC[C@@H](O)C1=C(C)Cn2c(=O)n(-c3ccccc3)c(=O)n2[C@H]1CO,-0.249
17,CC(C)c1ccc(NN2C(C(O)C3CCCCC3)C=CC3C(=O)N(c4ccccc4)C(=O)C32)cc1 (centres undefined),0.0471
